# Values without a mark were called inactive. Activity calls are given as the source filed them.
# Target: Homeobox protein Hox-A13 (Mus musculus) (UniProt Q62424)
# Test: disruptors of Hoxa13 oligonucleotide interaction – biochemical, fluorescence polarization, labeled oligonucleotide, primary screen (AID 1185)
# Settings: Hoxa13:DNA binding, 15 min, higher = more signal, called active from +8 up or from −8 down
# Chain of Homeobox protein Hox-A13 (Mus musculus) (Q62424 whole entry, looked up): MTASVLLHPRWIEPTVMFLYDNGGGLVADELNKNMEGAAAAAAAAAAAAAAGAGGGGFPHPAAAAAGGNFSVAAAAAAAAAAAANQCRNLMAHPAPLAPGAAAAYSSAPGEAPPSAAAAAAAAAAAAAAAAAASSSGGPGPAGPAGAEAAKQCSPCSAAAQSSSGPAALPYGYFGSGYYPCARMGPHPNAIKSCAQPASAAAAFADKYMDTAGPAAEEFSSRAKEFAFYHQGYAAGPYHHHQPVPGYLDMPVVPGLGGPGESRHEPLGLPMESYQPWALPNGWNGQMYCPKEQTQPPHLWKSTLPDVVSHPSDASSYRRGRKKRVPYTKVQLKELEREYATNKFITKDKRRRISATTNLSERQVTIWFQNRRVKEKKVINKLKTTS
row,SMILES,z-score
1,O=C1O[C@H](c2ccccc2)[C@H](c2ccccc2)N2[C@H]1[C@@H](C(=O)Nc1nc3ccccc3s1)[C@]1(C(=O)Nc3ccc(C#CC4(O)CCCCCC4)cc31)[C@H]2c1ccc(O)cc1,-1.04
2,CCCC=C(CCC)[C@@H](NS(=O)(=O)c1cccc(C(F)(F)F)c1)c1ccc(C(=O)OC)cc1,-1.64
3,C=CC[C@@]1(C(=O)NCC(O)CO)N=C(c2ccc(OCCCO)cc2)O[C@@H]1c1ccccc1CN=[N+]=[N-] (stereo partly specified),-2.67
4,Cc1ccccc1C(O)C1C=CC2C(=O)N(c3ccccc3)C(=O)C2N1Nc1ccc(C#N)cc1 (stereo unspecified),-0.699
5,O=C1O[C@H](c2ccccc2)[C@H](c2ccccc2)N2[C@H]1[C@@H](C(=O)Nc1nc3ccccc3s1)[C@]1(C(=O)Nc3ccc(C#CC4=CCCCC4)cc31)[C@H]2c1ccccc1OCCO,-9.05 (active)
6,CCCNC(=O)[C@@H]1c2ccccc2C(=O)N(Cc2cc(F)cc(C(F)(F)F)c2)[C@H]1c1ccc(CO)cc1,-2.12
7,COc1ccc(NN2C(C(O)c3cc(OC)c(OC)c(OC)c3)C=CC3C(=O)N(C4CCCCC4)C(=O)C32)cc1 (stereo unspecified),-4.58
8,CCOC(=O)C[C@H]1[C@H](OC(=O)c2cc3ccccc3oc2=O)[C@@H](NC(=O)c2ccc3ccccc3c2)c2cc(OCCCO)ccc2N1C(=O)c1ccc2ccccc2n1,-1.06
9,O=C(NCc1ccccc1)c1ccc(Br)cc1[N+](=O)[O-],0.513
10,COc1ccc([Si](C)(C)[C@@H]2[C@@H](CCO)O[C@]3(C(=O)N(Cc4ccc(NC(=O)[C@H](C)O)cc4)c4ccccc43)[C@H]2C)cc1,-4.05
11,COC(=O)C(CC#Cc1ccc2c(c1)[C@]1(C(=O)N2)[C@H](C(=O)N2CCCCCCC2)[C@H]2C(=O)O[C@H](c3ccccc3)[C@H](c3ccccc3)N2[C@@H]1c1ccc(O)cc1)C(=O)OC,1.11
12,CCOC(=O)C[C@H]1[C@H](OC(=O)Cc2ccc3c(c2)OCO3)[C@@H](NC(=O)c2ccc3ccccc3c2)c2cc(OCCCO)ccc2N1C(=O)Cc1ccc(OC)cc1,-2.03
13,COC(=O)[C@@]1(Cc2ccccc2N=[N+]=[N-])N=C(c2ccc(OCCCO)cc2)O[C@H]1c1ccccc1CN=[N+]=[N-],1.05
14,O=C1OCC=C[C@H]2OC34C=CCN(Cc5ccccc5)C(=O)[C@H]3N(CCCCCO)C(=O)[C@@H]4[C@@H]12 (stereo partly specified),-3.21
15,Cc1ccc(S(=O)(=O)N2[C@@H](c3ccccc3)C(C(=O)O)=CC[C@H]2c2ccccc2)cc1,-3.76
16,C=CC[C@@]1(C(=O)N2CCOCC2)N=C(c2ccc(OCCCO)cc2)O[C@@H]1c1ccccc1,-5.67
17,[N-]=[N+]=NCc1ccccc1C[C@]1(C(N)=O)N=C(c2ccc(OCCCO)cc2)O[C@H]1c1ccccc1CN=[N+]=[N-],1.67
18,COCCCNC(=O)[C@@H]1c2ccccc2C(=O)N(CC23CC4CC(CC(C4)C2)C3)[C@H]1c1ccc(CO)cc1,-4.65
19,Cc1ccc(N2C(=O)c3ccccc3[C@@H](C(=O)NCc3ccccc3)[C@@H]2c2ccc(CO)cc2)nc1,-0.681
20,O=C(CS)NCCCCCNC(=O)[C@H]1C[C@H]2C(=O)N3CCC[C@H]3C(=O)N2[C@H]1c1ccc(O)cc1,-3.01
21,CC(C)[Si]1(C(C)C)OCc2cc(C3CC3)nc(-c3ccccc3)c21,-0.631
22,COCC(=C=CC[C@H](O)c1ccc(OCCO)cc1)C[C@H](O)c1ccccn1,-5.63
23,C=CCNC(=O)[C@H]1[C@@H]2C(=O)O[C@@H](c3ccccc3)[C@@H](c3ccccc3)N2[C@@H](c2ccccc2OCCO)[C@]12C(=O)N(C(=O)OCCOC)c1ccc(C#CCC(C(=O)OC)C(=O)OC)cc12,0.6
24,COC(=O)[C@H]1[C@@H]2COc3ccccc3[C@H]2N[C@H]1C(=O)OC,-0.726
25,C=CC[C@]1(C(=O)N2CCCCC2)N=C(c2ccc(OCCCO)cc2)O[C@H]1c1ccccc1N=[N+]=[N-],-3.92
26,C=CCNC(=O)[C@@H]1[C@H]2C(=O)O[C@H](c3ccccc3)[C@H](c3ccccc3)N2[C@H](c2ccc(OCCO)cc2)[C@@]12C(=O)N(C(=O)OCCOC)c1ccc(C#CC3(O)CCCCCC3)cc12,2.65
